# Assay results: paper PMC11062922 (Nature Chemical Biology, 2023)
# Like-named read-outs stand apart in the source and are kept apart here.
# How the values were obtained:
# Parameters in all cases: species or system human, MV4-11 + K-562 + COLO205 + SK-N-BE2 + OVCAR-8
# [1] = system: CSNK1D; conditions: read-out: apparent Kd, compound concentrations: 100 nM and 1000 nM (sheet 'Samples'), n = 1
# [2] = system: MAPK14; conditions: read-out: apparent Kd, compound concentrations: 100 nM and 1000 nM (sheet 'Samples'), n = 1
# [3] = system: MAPKAPK2; conditions: read-out: apparent Kd, compound concentrations: 100 nM and 1000 nM (sheet 'Samples'), n = 1
# [4] = system: RPS6KA1; conditions: read-out: apparent Kd; compound concentrations: 100 nM and 1000 nM (sheet 'Samples'), CATDS: 0.20748336668369699; n = 1
# [5] = system: DDR1; conditions: read-out: apparent Kd, n = 1
# [6] = system: T1, DJA1; conditions: read-out: apparent Kd; compound concentrations: 100 nM and 1000 nM (sheet 'Samples'), CATDS: 0.31646295058989898; n = 1
# T1 construct: gene DNAJA1
# [7] = system: EGFR; conditions: read-out: apparent Kd, compound concentrations: 100 nM and 1000 nM (sheet 'Samples'), n = 1
# [8] = system: HCK; conditions: read-out: apparent Kd; compound concentrations: 100 nM and 1000 nM (sheet 'Samples'), CATDS: 0.11641359939997301; n = 1
# [9] = system: LYN; conditions: read-out: apparent Kd; compound concentrations: 100 nM and 1000 nM (sheet 'Samples'), CATDS: 9.0520394407802393E-2; n = 1
# [10] = system: MAPK11; conditions: read-out: apparent Kd, compound concentrations: 100 nM and 1000 nM (sheet 'Samples'), n = 1
# [11] = system: RIPK3; conditions: read-out: apparent Kd; compound concentrations: 100 nM and 1000 nM (sheet 'Samples'), CATDS: 9.4746109979172405E-2; n = 1
# [12] = system: TAOK3; conditions: read-out: apparent Kd; compound concentrations: 100 nM and 1000 nM (sheet 'Samples'), CATDS: 7.5717255281347595E-2; n = 1
# [13] = system: TNK1; conditions: read-out: apparent Kd; compound concentrations: 100 nM and 1000 nM (sheet 'Samples'), CATDS: 0.107193891906807; n = 1
# [14] = system: YES1; conditions: read-out: apparent Kd; compound concentrations: 100 nM and 1000 nM (sheet 'Samples'), CATDS: 0.13069382201385599; n = 1
# [15] = system: PBK; conditions: read-out: apparent Kd; compound concentrations: 100 nM and 1000 nM (sheet 'Samples'), CATDS: 0.53596365658376799; n = 1
# [16] = system: DDR2; conditions: read-out: apparent Kd; compound concentrations:100 nM and 1000 nM (sheet 'Samples'); n = 1
# [17] = system: PIK3CD; conditions: read-out: apparent Kd; compound concentrations:100 nM and 1000 nM (sheet 'Samples'); n = 1
# [18] = system: DCTPP1; conditions: read-out: apparent Kd; compound concentrations: 100 nM and 1000 nM (sheet 'Samples'), CATDS: 8.8642199403974303E-2; n = 1
# [19] = system: GSK3A; conditions: read-out: apparent Kd; compound concentrations: 100 nM and 1000 nM (sheet 'Samples'), CATDS: 0.126367112680837; n = 1
# [20] = system: GSK3B; conditions: read-out: apparent Kd; compound concentrations: 100 nM and 1000 nM (sheet 'Samples'), CATDS: 0.11758336701376999; n = 1
# [21] = system: HSP90AA1; conditions: read-out: apparent Kd; compound concentrations: 100 nM and 1000 nM (sheet 'Samples'), CATDS: 0.187388385432427; n = 1
# [22] = system: HSPE1; conditions: read-out: apparent Kd; compound concentrations: 100 nM and 1000 nM (sheet 'Samples'), CATDS: 0.293791169928867; n = 1
# [23] = system: PGK1; conditions: read-out: apparent Kd; compound concentrations: 100 nM and 1000 nM (sheet 'Samples'), CATDS: 0.43205738676527899; n = 1
# [24] = system: PKM; conditions: read-out: apparent Kd; compound concentrations: 100 nM and 1000 nM (sheet 'Samples'), CATDS: 9.7600585068996298E-2; n = 1
# [25] = system: FLT4; conditions: read-out: apparent Kd; compound concentrations: 100 nM and 1000 nM (sheet 'Samples'), CATDS: 0.39951332259871902; n = 1
# [26] = system: MAP3K1; conditions: read-out: apparent Kd; compound concentrations: 100 nM and 1000 nM (sheet 'Samples'), CATDS: 0.16547922944675; n = 1
# [27] = system: RET; conditions: read-out: apparent Kd; compound concentrations: 100 nM and 1000 nM (sheet 'Samples'), CATDS: 0.40344037001579403; n = 1
# [28] = system: PDGFRB; conditions: read-out: apparent Kd; compound concentrations:100 nM and 1000 nM (sheet 'Samples'); n = 1
# [29] = system: MAPK10; conditions: read-out: apparent Kd; compound concentrations: 100 nM and 1000 nM (sheet 'Samples'), CATDS: 0.12322586321359499; n = 1
# [30] = system: MAPK8; conditions: read-out: apparent Kd; compound concentrations: 100 nM and 1000 nM (sheet 'Samples'), CATDS: 8.8413103607242097E-2; n = 1
# [31] = system: MAPK9; conditions: read-out: apparent Kd; compound concentrations: 100 nM and 1000 nM (sheet 'Samples'), CATDS: 0.12213676583314199; n = 1
# [32] = system: NLK; conditions: read-out: apparent Kd; compound concentrations: 100 nM and 1000 nM (sheet 'Samples'), CATDS: 7.8409581021953403E-2; n = 1
# [33] = system: PIP4K2C; conditions: read-out: apparent Kd; compound concentrations: 100 nM and 1000 nM (sheet 'Samples'), CATDS: 0.11127151307282; n = 1
compound,measurement,setting,value
Nc1nc(-c2ccccc2F)c(-c2ccnc3ccccc23)s1 [GW560459X],potency estimated from few doses,[1]; CATDS: 0.216607074037657,1.18 µM
same,potency estimated from few doses,[2]; CATDS: 0.25122803409734401,0.843 µM
same,potency estimated from few doses,[3]; CATDS: 0.38711156152007697,0.389 µM
same,potency estimated from few doses,[4],1.32 µM
O=C(Nc1cccc(-c2nn3ncccc3c2-c2ccnc(Nc3ccccc3)n2)c1)c1c(F)cccc1F [GSK198271A],potency estimated from few doses,"[5]; compound concentrations: 100 nM and 1000 nM (sheet 'Samples'), CATDS: 0.101729312677661",0.711 µM
same,potency estimated from few doses,[6],0.111 µM
same,potency estimated from few doses,[7]; CATDS: 7.48044992603729E-2,1.6 µM
same,potency estimated from few doses,[8],0.537 µM
same,potency estimated from few doses,[9],0.933 µM
same,potency estimated from few doses,[10]; CATDS: 7.53995695049028E-2,1.56 µM
same,potency estimated from few doses,[11],0.836 µM
same,potency estimated from few doses,[12],1.54 µM
same,potency estimated from few doses,[13],0.635 µM
same,potency estimated from few doses,[14],0.431 µM
Cn1c(-c2ccncc2)c(-c2ccc(F)cc2)c2ncccc21 [RO1155240-000],potency estimated from few doses,[1]; CATDS: 0.46855924192133103,2.25 µM
same,potency estimated from few doses,[15],1.72 µM
COC(=O)Nc1nc2cc(Oc3ccc(NC(=O)Nc4cc(F)ccc4F)cc3)ccc2[nH]1.Cl [GW701424A],potency estimated from few doses,[5]; compound concentrations:100 nM and 1000 nM (sheet 'Samples'),0.242 µM
same,potency estimated from few doses,[16],1.12 µM
same,potency estimated from few doses,[17],0.0112 µM
Cn1cc(C2=C(c3cn(C)c4ccc(Cl)cc34)C(=O)NC2=O)c2ccccc21 [RO0317621-000],potency estimated from few doses,[18],2.01 µM
same,potency estimated from few doses,[19],0.423 µM
same,potency estimated from few doses,[20],0.544 µM
same,potency estimated from few doses,[21],0.137 µM
same,potency estimated from few doses,[22],0.0528 µM
same,potency estimated from few doses,[23],0.0276 µM
same,potency estimated from few doses,[24],1.18 µM
CN(c1ccc2c(c1)nc(NCc1ccc(F)cc1)n2C)c1ccnc(Nc2ccc(CS(C)(=O)=O)cc2)n1.Cl [GW813244A],potency estimated from few doses,"[5]; compound concentrations: 100 nM and 1000 nM (sheet 'Samples'), CATDS: 0.20099617628952601",0.841 µM
same,potency estimated from few doses,[25],0.166 µM
same,potency estimated from few doses,[26],1.84 µM
same,potency estimated from few doses,[27],0.163 µM
O=C(Nc1ccccc1)Nc1cccc(Oc2ccc3nccn3n2)c1 [TPKI-39],potency estimated from few doses,[16],0.732 µM
same,potency estimated from few doses,[28],0.853 µM
O=C(O)C(F)(F)F.O=C(O[C@H]1CN[C@H](C#Cc2cc3ncnc(Nc4ccc5c(ccn5Cc5cc(F)ccc5F)c4)c3s2)C1)N1CCOCC1 [GSK259178A],potency estimated from few doses,[7]; CATDS: 1,0.277 µM
CS(=O)(=O)N1CCC(n2c(=O)c(Oc3ccc(F)cc3F)cc3cnc(NC4CCOCC4)nc32)CC1 [RO5045977-000],potency estimated from few doses,"[5]; compound concentrations: 100 nM and 1000 nM (sheet 'Samples'), CATDS: 6.1893327663863601E-2",1.48 µM
same,potency estimated from few doses,[29],0.0477 µM
same,potency estimated from few doses,[10]; CATDS: 9.0776517139408097E-2,0.131 µM
same,potency estimated from few doses,[2]; CATDS: 0.53727809259194403,0.00111 µM
same,potency estimated from few doses,[30],0.145 µM
same,potency estimated from few doses,[31],0.0489 µM
same,potency estimated from few doses,[3]; CATDS: 0.38284273517915801,0.00209 µM
same,potency estimated from few doses,[32],0.247 µM
same,potency estimated from few doses,[33],0.0652 µM
